From PubChem BioAssay AID1159580 (chemical genetic matrix, 2015)
The campaign covered roughly 5,500 compounds. About 2,000 (36%) were called active. Inconclusive results (about 18%) are left out. Cut-off read from the data, not from the text of the source: active = normalized growth mostly below about 0.91 (no sharp cut-off); inconclusive = no clear call, values can overlap the other calls; inactive = mostly above about 0.92. Some of the results follow.

Experiment: chemical genetic growth profiling, strain panel (AID 1159580);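 note: tested at 20 µM; growth read once vehicle control cultures reached saturation at 30 °C; 1 = growth at the plate median or of vehicle wells; lower values mean less growth of the strain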
Details: S. cerevisiae deletion strains, growth OD

Measured: normalized growth

CCN[C@@H]1C[C@H](N)[C@@H](O[C@H]2OC(CN)=CC[C@H]2N)[C@H](O)[C@H]1OC1OC[C@](C)(O)[C@H](NC)[C@H]1O (stereo not given in full)
inactive: locus YAL021C, strain ccr4, active compounds read low 0.983 | locus YAL026C, strain drs2, active compounds read low 0.995 | locus YAL030W, strain snc1, active compounds read low 1.01 | locus YBL061C, strain skt5, active compounds read low 1 | locus YBR009C, strain hhf1, active compounds read low 1.02 | locus YBR023C, strain chs3, active compounds read low 1 | locus YBR171W, strain sec66, active compounds read low 0.996 | locus YBR231C, strain swc5, active compounds read low 1.01 | locus YBR279W, strain paf1, active compounds read low 1.01 | locus YCL011C, strain gbp2, active compounds read low 0.977 | locus YCL016C, strain dcc1, active compounds read low 1 | locus YCL061C, strain MRC1, active compounds read low 0.989 | locus YCL069W, strain vba3, active compounds read low 0.994 | locus YCR088W, strain abp1, active compounds read low 0.983 | locus YDL005C, strain med2, active compounds read low 1 | locus YDL040C, strain nat1, active compounds read low 1.01 | locus YDR001C, strain nth1, active compounds read low 0.985 | locus YDR069C, strain doa4, active compounds read low 1.01 | locus YDR137W, strain rgp1, active compounds read low 0.96 | locus YDR159W, strain sac3, active compounds read low 1.01 | locus YDR195W, strain ref2 0.993 | locus YDR297W, strain sur2, active compounds read low 0.998 | locus YDR334W, strain swr1, active compounds read low 0.979 | locus YDR335W, strain msn5, active compounds read low 0.986 | locus YDR392W, strain spt3, active compounds read low 0.998 | locus YEL003W, strain gim4, active compounds read low 0.989 | locus YEL037C, strain rad23, active compounds read low 0.948 | locus YEL061C, strain CIN8 (second series), active compounds read low 0.981 | locus YER015W, strain faa2, active compounds read low 1.02 | locus YER016W, strain bim1, active compounds read low 0.997 | locus YER111C, strain swi4, active compounds read low 0.994 | locus YER155C, strain BEM2 (second series), active compounds read low 1.01 | locus YFR010W, strain ubp6, active compounds read low 0.975 | locus YGL167C, strain pmr1, active compounds read low 0.998 | locus YGL173C, strain kem1, active compounds read low 1 | locus YGL227W, strain vid30, active compounds read low 0.995 | locus YGL240W, strain doc1, active compounds read low 1.01 | locus YGL253W, strain hxk2, active compounds read low 0.995 | locus YHR013C, strain ard1, active compounds read low 1.02 | locus YHR027C, strain rpn1, active compounds read low 0.999 | locus YHR030C, strain SLT2, active compounds read low 0.97 | locus YHR079C, strain IRE1, active compounds read low 1.02 | locus YHR142W, strain chs7, active compounds read low 0.946 | locus YJL092W, strain hpr5, active compounds read low 0.984 | locus YJL095W, strain BCK1 (second series), active compounds read low 1.01 | locus YJL095W, strain BCK1, active compounds read low 0.972 | locus YJL115W, strain asf1, active compounds read low 0.998 | locus YJL129C, strain trk1, active compounds read low 0.989 | locus YJL154C, strain vps35, active compounds read low 0.996 | locus YJL164C, strain tpk1, active compounds read low 0.996 | locus YJL166W, strain qcr8, active compounds read low 1.01 | locus YJL187C, strain SWE1, active compounds read low 1 | locus YJR066W, strain TOR1, active compounds read low 0.947 | locus YKL160W, strain elf1, active compounds read low 0.986 | locus YKR026C, strain gcn3, active compounds read low 0.978 | locus YKR091W, strain srl3, active compounds read low 0.995 | locus YLL001W, strain dnm1, active compounds read low 0.981 | locus YLL026W, active compounds read low 1.01 | locus YLL041C, strain sdh2, active compounds read low 0.988 | locus YLR027C, strain aat2, active compounds read low 1.01 | locus YLR113W, strain HOG1, active compounds read low 0.953 | locus YLR221C, strain rsa3, active compounds read low 0.987 | locus YLR258W, strain gsy2, active compounds read low 1 | locus YLR262C, strain YPT6 (second series), active compounds read low 1 | locus YLR320W, strain mms22, active compounds read low 1.01 | locus YLR342W, strain FKS1, active compounds read low 0.997 | locus YLR357W, strain rsc2, active compounds read low 0.986 | locus YLR370C, strain arc18, active compounds read low 0.994 | locus YLR384C, strain iki3, active compounds read low 1 | locus YML120C, strain ndi1, active compounds read low 0.983 | locus YMR058W, strain fet3, active compounds read low 0.986 | locus YMR125W, strain sto1, active compounds read low 1 | locus YMR129W, active compounds read low 0.994 | locus YMR205C, strain PFK2, active compounds read low 1.03 | locus YMR231W, strain pep5, active compounds read low 1 | locus YNL071W, strain lat1, active compounds read low 1 | locus YNL183C, strain NPR1, active compounds read low 0.935 | locus YNL209W, strain ssb2, active compounds read low 1 | locus YNL248C, strain rpa49, active compounds read low 0.949 | locus YNL322C, strain KRE1 (second series), active compounds read low 0.995 | locus YNR049C, strain mso1, active compounds read low 0.995 | locus YOR001W, strain rrp6, active compounds read low 0.982 | locus YOR070C, strain gyp1, active compounds read low 0.996 | locus YOR080W, strain dia2, active compounds read low 0.998 | locus YOR083W, strain WHI5, active compounds read low 0.995 | locus YOR106W, strain vam3, active compounds read low 0.985 | locus YOR231W, strain MKK1, active compounds read low 0.986 | locus YOR265W, strain rbl2, active compounds read low 1 | locus YOR270C, strain vph1, active compounds read low 0.939 | locus YOR290C, strain snf2, active compounds read low 0.987 | locus YPL051W, strain arl3, active compounds read low 1 | locus YPL078C, strain atp4, active compounds read low 0.972 | locus YPL106C, strain sse1, active compounds read low 1 | locus YPL240C, strain hsp82, active compounds read low 0.986 | locus YPL256C, strain CLN2, active compounds read low 0.963
